Holding throughout (assay): NCI-60 one-dose screen, 48 h (100 = growth as untreated, 0 = no growth, -100 = all killed)
Assay [1] concerns NCI-H322M lung. Conditions: 10 µM unless noted.
For assay [2], the system named is NCI-H522 lung. As to conditions: 10 µM unless noted.
Assay [3] concerns K-562 leukemia. Conditions: 10 µM unless noted.
Assay [4] relates to U251 CNS. Conditions: 10 µM unless noted.
Assay [5] deals with LOX IMVI melanoma. As to conditions: 10 µM unless noted.
The subject of assay [6] is EKVX NSCLC. As to conditions: 10 µM unless noted.
The subject of assay [7] is TK-10 renal. Conditions: 10 µM unless noted.
The test system of assay [8] is CCRF-CEM leukemia. As to conditions: 10 µM unless noted.
For assay [9], the system named is MOLT-4 leukemia. As to conditions: 10 µM.
Assay [10] deals with SR leukemia. As to conditions: 10 µM.
Assay [11] concerns SK-OV-3 ovarian. Conditions: 10 µM unless noted.
Assay [12] has as its system HS 578T breast. Conditions: 10 µM unless noted.
Assay [13] relates to BT-549 breast. As to conditions: 10 µM.
For assay [14], the system named is SW-620 colon. Conditions: 10 µM unless noted.
In assay [15] the test system is HCT-116 colon. Conditions: 10 µM unless noted.
Assay [16] relates to COLO 205 colon. Conditions: 10 µM.
The test system of assay [17] is CAKI-1 renal. Conditions: 10 µM unless noted.
Assay [18] relates to IGROV1 ovarian. As to conditions: 10 µM.
For assay [19], the system named is HOP-92 NSCLC. Conditions: 10 µM unless noted.

This is part of a sample that, as a whole, favours compounds with a hit. Of some 83,000 tested, about 20% had one in any assay.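 Values shown are percent growth following 48 h exposure of cells in 96-well plates to a single concentration of compound; below 10 was considered active.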 A number with no mark means an inactive call. Active and inactive are the calls of the source.

Turning to `Nc1cccc(CC(=O)Nc2ccc(S(=O)(=O)F)cc2)c1`, the growth was 104% in assay [1]; 84.8% in assay [2]; 144% in assay [3]; 102% in assay [4]; 98% in [5]; 104% in assay [6]. The growth was 107% in assay [7]; 2.63% (active) in assay [8]; 117% in assay [9]; 96.7% in assay [10]; 92.4% in assay [11]; 99.1% in [12]. In addition, the growth in [13] was 97%; in assay [14], 84.3%; in [15], 96.9%.

In the case of `CC12CCC(=O)C=C1CCC1C2CCC2(C)C(C(=O)COC(=O)Cc3ccc(N(CCCl)CCCl)cc3)CCC12` (stereo not given), the growth in [1] is 180%; in assay [2], 81.9%; in assay [16], 88.5%; in assay [3], 77.5%; in assay [4] it was 75.5%; in assay [5] it was 86.4%. The growth in assay [7] is 112%; in assay [17], 27.4%; in [8] it was 26.7%; in [9], 49.5%; in assay [10], -2.48% (active); in assay [11] it was 90%. The growth is 82.4% in [12], 75.6% in assay [14] and 82.4% in [15].

As for `N#[N+]c1cnc([O-])[nH]c1=O`, the growth is 98.9% in assay [1]; 14.4% in assay [2]; 76% in assay [3]; 85.2% in [5]; 114% in assay [6]; 92.6% in [7]. The growth was 94.3% in assay [17]; 69.9% in assay [8]; 91% in assay [9]; 64.8% in assay [10]; 83.5% in assay [12]; 114% in assay [13]. Also, the growth in assay [14] is 89%; in [15], 108%.

As to `O=C(Nc1ccc(S(=O)(=O)F)cc1)Oc1ccccc1`, the growth in assay [1] is 94.8%; in assay [16] it was 110%; in assay [3], 100%; in assay [4], 96.8%; in assay [5], 95.1%; in assay [7] it was 96.5%. Besides, the growth in assay [17] was 105%; in assay [8] it was 88.1%; in assay [9], 109%; in assay [10], 99.9%; in [11], 102%; in [18], 99.1%. The results for the growth in assay [13], in assay [14] and in assay [15] were 98.2%, 97% and 116%, respectively.

Regarding `CCOc1cc(C=C(C#N)C#N)cc(Br)c1O`, the growth in [1] is 98.1%; in [2], 100%; in assay [16] it was 103%; in assay [3] it was 75.2%; in assay [4], 96.5%; in assay [5], 97.1%. Also, the growth is 104% in assay [6]; 102% in assay [7]; 102% in assay [8]; 85.5% in assay [9]; 93.4% in [10]; 116% in assay [11]. The growth in assay [18] was 109%; in [12], 107%; in [13], 99.1%; in [14] it was 106%; in [15], 99.2%.

In the case of `Fc1ccc(C2=NN(c3ccccc3)C(c3sc(N(CCCl)CCCl)nc3Cl)C2)cc1` (stereo not given), the growth in assay [1] is 82.3%; in assay [2], 64.2%; in [3], 69.8%; in assay [4], 85.9%; in [5], 83.2%; in assay [6], 84%. Further, the growth in [7] was 117%; in [17] it was 62.2%; in assay [8] it was 83.1%; in assay [9], 65.4%; in assay [10], 83%; in assay [11] it was 76.5%. Also, the growth in [18] was 82.7%; in assay [12] it was 74.5%; in assay [14], 84.4%; in assay [15] it was 68.2%.

Consider `O=C(O)CC(Br)C(=O)CBr` (stereo not given), for which the growth in assay [1] was 100%; in assay [16], 109%; in assay [3] it was 105%; in assay [4] it was 99.2%; in assay [5], 86.6%; in [7], 98.9%. The growth in [9] is 103%; in assay [10] it was 113%; in [18], 109%; in [12] it was 104%; in assay [13] it was 98.2%; in assay [14] it was 103%. Also, the growth in assay [15] is 100%.

`CC(=O)Nc1ccc(C=C2C(=O)NC(=O)NC2=O)cc1`: the growth is 104% in assay [1]; 91.5% in [19]; 104% in assay [2]; 106% in assay [16]; 104% in assay [3]; 96.8% in assay [5]. Moreover, the growth in [6] is 106%; in assay [7], 107%; in assay [17], 97.5%; in [8] it was 86.1%; in assay [9], 88%; in [10], 95.7%. The growth in [11] is 105%; in assay [18], 107%; in assay [15], 101%.

Take `O=C1c2ccccc2C(=O)N1[N+](=O)[O-]`: the growth in [1] was 84.4%; in assay [19], 91.1%; in [2], 88.7%; in [3], 105%; in [4], 93.2%; in assay [5] it was 91.6%. The growth in assay [7] was 93.2%; in assay [17] it was 106%; in assay [8], 90%; in assay [9], 108%; in assay [10], 95.4%; in assay [11] it was 114%. Moreover, the growth in assay [18] is 109%; in assay [12] it was 106%; in assay [13], 110%; in [14] it was 103%; in assay [15], 112%.

In the case of `CN(Cc1cccnc1)N=O`, the growth in [19] was 95.3%; in assay [2] it was 89.9%; in [16], 105%; in assay [3], 104%; in [4] it was 97.1%; in assay [5], 93.5%. Also, the growth was 100% in [8]; 102% in [9]; 98.4% in assay [10]; 99.4% in assay [11]; 99.7% in [18]; 89% in [12]. In assay [15], the growth is 93.1%.
